{
  "source": "ChEMBL document CHEMBL1201862",
  "about": "“PubChem BioAssay data set” (2004)",
  "note": "About 4,300 (7.7%) of roughly 56,000 sequences were called active. Cut-off read from the data, not from the text of the source: active = GI50 up to about 1.1 µM and inactive = higher. Not all results are given here. Results with a measured potency or affinity are listed apart.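 Assay format: 96-well plates, 48-hour exposure. GI50 is the concentration that inhibits growth by half.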",
  "data": [
    {"test_system": "OVCAR-3", "assay": "NCI tumour cell line growth inhibition, 48 h", "units": {"GI50": "µM"}, "values": [
      {"substance": "[Bis(aminomethyl)dimethylsilane]dichloroplatinum (II), CHEMBL2146201", "GI50": 30.5},
      {"substance": "[Bis(aminomethyl)pentamethylenesilane]dichloropaltinum(II), CHEMBL2146202", "GI50": 6.5},
      {"substance": "[Bis(aminomethyl)dimethylsilane]tetrachloroplatinum(IV), CHEMBL2146190", "GI50": 7.29},
      {"substance": "cis-Bis[[(trimethylsilyl)methyl]amino]tetrachloroplatinum(IV), CHEMBL2146191", "GI50": 2.99},
      {"substance": "[Bis(aminomethyl)pentamethylenesilane]tetrachloropaltinum(IV), CHEMBL2146204", "GI50": 4.56},
      {"substance": "[Bis(aminomethyl)tetramethylenesilane]dichloropaltinum(II), CHEMBL2146205", "GI50": 32.5},
      {"substance": "[Bis(aminomethyl)tetramethylenesilane]tetrachloropaltinum(IV), CHEMBL2146189", "GI50": 13.1},
      {"substance": "CISPLATIN, CHEMBL11359", "GI50": 2.67},
      {"substance": "[Bis(aminomethyl)diethylsilane]tetrachloroplatinum(IV), CHEMBL2146203", "GI50": 6.11},
      {"substance": "[Bis(aminomethyl)ethylmethylsilane]tetrachloroplatinum(IV), CHEMBL2146192", "GI50": 4.43},
      {"substance": "mu-(1,7-nanodiamine-N,N')bis-(cis-aminedichloroplatimum (II)), CHEMBL2146215", "GI50": 29}
    ]}
  ]
}
